PubChem BioAssay AID623970 (The Scripps Research Institute Molecular Screening Center, 2012)
A number with no mark means an inactive call. Active and inactive are the calls of the source. Cut-off read from the data, not from the text of the source: active = IC50 below about 90 µM; inactive = the rest.

Experiment: DNA binding via SYBR dye displacement, late-stage follow-up, artefact control for HCV NS3 helicase inhibitor project, biochemical, fluorescence (AID 623970)
`COc1ccc(C(=O)Nc2ccc(-c3nc4ccc(-c5nc6ccc(C)c(S(=O)(=O)O)c6s5)cc4s3)cc2)cc1` gave an IC50 greater than 100 µM. `Cc1ccc2nc(-c3ccc(NC(=O)c4ccc(NC(=O)c5ccc(N)cc5)cc4)cc3)sc2c1S(=O)(=O)O` showed an IC50 greater than 100 µM. With `Cc1ccc(NC(=O)Nc2ccc(-c3nc4ccc(-c5nc6ccc(C)c(S(=O)(=O)O)c6s5)cc4s3)cc2)cc1` the IC50 was 18 µM (active). With `Cc1ccc2nc(-c3ccc4nc(-c5ccc(NC(=O)Nc6ccc(F)cc6)cc5)sc4c3)sc2c1S(=O)(=O)O` the IC50 was 74 µM (active). `Cc1ccc2nc(-c3ccc4nc(-c5ccc(N(C)C(=O)c6ccc7ccccc7c6)cc5)sc4c3)sc2c1S(=O)(=O)O` showed an IC50 greater than 100 µM.
